Measurements published in PubChem BioAssay (EPA / NIEHS).
Inconclusive results are not listed. Calls of active or inactive are those of the source. How the source made its calls: active means hit-call score of the fitted dose curve at least 0.9, where 1 is the maximum; inconclusive means response in the unintended direction; inactive means score below 0.9.

Biological target: human Vitamin D Receptor (VDR), VDR (gene 7421) (UniProt P11473)
Assay: ATG_VDR_TRANS: Attagene TRANS-FACTORIAL HepG2 Assay for human Vitamin D Receptor (VDR) (AID 2283022)
Method in brief: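 HepG2 cells were transiently transfected with GAL4-UAS reporter units and a chimeric VDR-Gal4 construct, then dosed for 24 hours. Reporter mRNA was quantified by RT-PCR, fluorescent labeling, HpaI digestion and capillary electrophoresis; gain of signal analysed vs DMSO.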

Chain of human Vitamin D Receptor (VDR), VDR (gene 7421) (P11473 whole entry, looked up): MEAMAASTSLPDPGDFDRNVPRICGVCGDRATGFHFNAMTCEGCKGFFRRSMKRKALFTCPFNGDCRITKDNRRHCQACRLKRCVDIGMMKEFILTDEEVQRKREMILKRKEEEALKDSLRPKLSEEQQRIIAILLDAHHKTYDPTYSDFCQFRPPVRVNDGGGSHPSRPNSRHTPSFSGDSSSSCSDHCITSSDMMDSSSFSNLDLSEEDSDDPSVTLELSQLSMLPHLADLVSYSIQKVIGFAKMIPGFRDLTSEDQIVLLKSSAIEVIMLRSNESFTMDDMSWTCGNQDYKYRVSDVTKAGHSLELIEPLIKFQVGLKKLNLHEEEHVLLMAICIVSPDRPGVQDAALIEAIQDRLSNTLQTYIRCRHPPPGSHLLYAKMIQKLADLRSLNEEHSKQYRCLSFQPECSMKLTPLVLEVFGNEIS

outcome, inactive:
C=C(C)CNCC, C[Si]1(C)O[Si](C)(C)O[Si](C)(C)O1, CCCCC1(COC(=O)CCC(=O)O)C(=O)N(c2ccccc2)N(c2ccccc2)C1=O, C#CC(C)N(C)C(=O)Nc1ccc(Cl)cc1 (configuration not stated), O=C1CCCC=CCCCCCCCCCC1, BrCc1cccc(Oc2ccccc2)c1, OCCOCCN1CCN(C2=Nc3ccccc3Sc3ccccc32)CC1, CCOC(=O)CN, CC(C)C(OC(=O)c1ccccc1)C(C)(C)COC(=O)c1ccccc1 (configuration not stated), C=Cc1ccc(C)cc1, CS(=O)(=O)c1ccc(Cl)cc1, Cc1ccc(N)c(S(=O)(=O)O)c1, CS(C)=O, ON=C1CCCCC1, OCc1cccc(Oc2ccccc2)c1, CC1=NN(c2ccc(S(=O)(=O)O)cc2)C(=O)C1, C#CC(C)(O)CC(C)C (configuration not stated), Cc1cc(S(=O)(=O)O)ccc1N=Nc1c(O)ccc2ccccc12, CCOC(=O)C1OC1c1ccccc1 (configuration not stated), CC(C)(C)OC(=O)c1ccc(O)cc1, CCCCCc1ccco1, C=C(C)[C@@H]1CC=C(C)C(=O)C1, Cc1cccc(Nc2ccccc2)c1, CC(=O)O[C@H]1C[C@@H]2CC[C@@]1(C)C2(C)C, CCCOC(=O)c1c(Cl)c(Cl)c(Cl)c(Cl)c1C(=O)OCCC, N[C@@H](Cc1cc(I)c(Oc2cc(I)c(O)c(I)c2)c(I)c1)C(=O)O, Nc1ccc(N)c2c1C(=O)c1ccccc1C2=O, CN1C(=O)c2ccccc2C1=O, COC(=O)C=C(C)CCC=C(C)C, O=CCc1ccccc1, CCC(Cl)C(Cl)C(Cl)CC(Cl)C(Cl)C(C)Cl (configuration not stated), Cc1cc(=O)oc2cc(N(C)C)ccc12
